The results in this text go back to PubChem BioAssay AID463173 (ICCB-Longwood Screening Facility, Harvard Medical School, 2010).

Each structure is given as a SMILES string. Hit rate of the full screen: of about 52,000 compounds, about 1,700 (3.3%) were called active. Shown is part of a subset that was picked to be rich in actives. Values without a mark were called inactive. Rule as the data show it: active = survival mostly below about 52% (no sharp cut-off); inactive = mostly above about 56%.

For the assay, the system named is Wild type. The experiment in a line: growth inhibition of S. aureus wild type versus tarO mutant, primary screen, teichoic acid synthesis inhibitors, RN4220, OD600 (AID 463173). The following applies: S. aureus RN4220 wild type/DeltatarO growth, OD600, 18 h, active compounds read low, screened at 18.75 µg/mL (by protocol).
For the molecule `COc1ccc2c(c1)CC(NC(=O)Nc1ccc(NC(C)=O)cc1)CO2` (stereo not drawn), the survival is 121%. With `Cc1ccccc1Cn1c2ccccc2c2cnn(CC(=O)NC3CCC(C)CC3)c(=O)c21` (stereo not drawn) the figure was 78%; with `C=C(C)Cn1c(=O)c2c(nc3n2CCN3c2ccc(F)cc2)n(C)c1=O`, 85%.

Turning to `N#C/C(=C\c1ccccc1)C(=O)Nc1sc2c(c1C(N)=O)CCC2`, the survival was 75%. In the case of `CCCn1c(NCc2ccc(N(CC)CC)cc2)nc2ccccc21`, the survival is 0% (active). In the case of `COc1cc(OC)c(NS(=O)(=O)c2c(C(=O)N3CCC(C)CC3)c(C)n(C)c2C)cc1Cl`, the survival was -1% (active).

Take `COc1ccc(-c2noc(-c3ccccc3NC(=O)c3cc(OC)c(OC)c(OC)c3)n2)cc1`: the survival was 79%. `CCOC(=O)C1NC(=O)CC1c1ccccc1` (stereo not drawn): the survival was 99%. With `CCOC(=O)C1CCCN(C(=O)c2[nH]c3ccccc3c2Sc2ccc(Cl)cc2)C1` (stereo not drawn) the figure was 75%. Take `NC(=O)/C=C/C(=O)Nc1ccc2c(c1)OCO2`: the survival is 89%.

Turning to `Cc1ccc(CN2C(=O)C(=O)c3cc(Br)cc(C)c32)cc1`, the survival was 40%. Consider `CCOc1ccc(C(=O)N(Cc2nc(-c3cccc(C)c3)no2)C(C)C)cc1`, for which the survival was 2% (active).

`c1ccc(N(c2ccccc2)c2nc(-n3nnc4ccccc43)nc(-n3nnc4ccccc43)n2)cc1`: the survival was 103%. In the case of `CCOC(=O)c1ccc(NC(=O)CC2C(=O)N(c3ccc(F)cc3)C(=O)N2Cc2ccc(C)cc2)cc1` (stereo not drawn), the survival is 61%. With `O=C(Nc1cccc(Cl)c1)c1cc(-c2ccc3c(c2)OCCO3)on1` the figure was 122%. With `Cc1ccc(-c2cn3c(n2)sc2cc(C(=O)NCCCN4CCCCCC4)ccc23)cc1` the figure was -1% (active); with `O=C(NCCc1ccc(Cl)cc1)c1ccc(CS(=O)Cc2ccccc2Cl)o1` (stereo not drawn), 62%. With `CC1=C(C(=O)Nc2ccccc2)C(c2ccc(O)cc2)n2nc(-c3ccc(Cl)cc3)nc2N1` (stereo not drawn) the figure was 82%; with `CCN1CCN(C(=O)Cn2ncc3c4ccccc4n(Cc4ccccc4F)c3c2=O)CC1`, 82%; with `Cc1ccc(OCC(=O)Nc2ccc(OCc3cc(=O)n4cccc(C)c4n3)cc2)cc1C`, -6% (active).

In the case of `O=C(NCCn1cc(SCc2cccc(F)c2)c2ccccc21)c1cccc(C(F)(F)F)c1`, the survival was 8% (active).

Turning to `Cc1cccc(NC(=O)CSC2=Nc3ccccc3C3=NC(CC(=O)NCc4cccs4)C(=O)N23)c1` (stereo not drawn), the survival is 81%. With `O=C(CSc1nnc(-c2ccccc2)c(-c2ccccc2)n1)Nc1ccccc1Cl` the figure was 70%; with `Cc1nn(-c2ccccc2)c2sc(C(=O)Nc3cccc(Cl)c3)cc12`, 5% (active); with `CCC(C)NC(=O)c1cc2cc(S(=O)(=O)N3CCCCC3)ccc2n1C` (stereo not drawn), 14% (active).

Take `Cc1ccccc1NC(=O)Cn1nc(-c2ccccc2)nc(Cc2ccccc2)c1=O`: the survival is 70%. The value for `Cc1ccccc1NC(=O)c1c(NC(=O)c2ccncc2)sc2c1CCC(C(C)(C)C)C2` (stereo not drawn) was 91%; that for `COc1ccc(S(=O)(=O)N/N=C(/C2CCCCC2)C(F)(F)F)cc1` was 111%; that for `Cc1c(CNC(C)CCc2ccccc2)c(C(=O)O)c(C)n1Cc1ccc(F)cc1` (stereo not drawn) was 93%. As to `CC1=Nc2ccccc2N=C(C)C1`, the survival was 115%. Regarding `Cc1ccccc1NC(=O)c1c(NC(=O)C(F)(F)F)sc2c1CCCCC2`, the survival was 1% (active).

Consider `Cc1ccc(CNC(=O)CN2C(=O)C3CCCCN3c3ccc(C(=O)N4CCCC4)cc32)cc1` (stereo not drawn), for which the survival is 81%. The value for `O=C(O)c1ccc(NCc2nc3ccccc3n2CCOc2ccccc2Cl)cc1` was 88%; that for `CCOCCCN(Cc1ccco1)C(=O)c1cc2c(=O)[nH]c3ccc(C)cc3c2s1` was 127%; that for `CCN(C(=O)c1cc2c(s1)-c1ccccc1OC2)c1cccc(C(F)(F)F)c1` was 14% (active). With `COc1ccc(C(CNC(=O)c2ccc(C)cc2)N2CCOCC2)cc1` (stereo not drawn) the figure was 92%; with `CCOC(=O)c1c(C)[nH]c(CCC(=O)Nc2ccc(C)c(F)c2)c1C`, 70%. With `CCOc1ccc(-c2cn3c(n2)sc2cc(C(=O)NCCCN4CCCCCC4)ccc23)cc1` the figure was -1% (active).

For `COc1ccc(N2CCN(C(=O)c3cc4c(s3)-c3ccccc3OC4)CC2)cc1`, the survival is 116%. Turning to `Cc1cccc(C)c1Nc1c(-c2ccsc2)nc2cccc(C)n12`, the survival is 32%.

In the case of `COc1ccc(O)c(-c2cn[nH]c2-c2cccs2)c1`, the survival is 105%. The value for `CCOC(=O)N1CCc2c(sc(NCc3sccc3C)c2C(=O)Nc2cc(Cl)ccc2OC)C1` was 80%; that for `O=C(NCCc1ccc(Cl)cc1)c1ccc2nc(CCc3ccccc3)oc2c1` was 59%; that for `CCOC(=O)c1cc(S(=O)(=O)N2CCN(c3ccccc3F)CC2)[nH]n1` was -6% (active). With `O=C(c1cn(CCOc2ccc(Cl)cc2)c2ccccc12)C1CCCCC1` the figure was 9% (active); with `O=[N+]([O-])c1cc(-c2nc(-c3ccccn3)no2)ccc1NCc1ccccc1`, 73%. The value for `Cc1cccc(NC(=O)Cn2nnc(C(=O)Nc3ccccc3Br)c2N)c1C` was 0% (active).

As to `CCCCOc1ccc(C(=O)Nc2sc3c(c2C(=O)OCC)CCCCC3)cc1`, the survival is 38%. For `Cc1ccc(CNC(=O)Nc2cc(C(=O)NCc3cccc(F)c3)ccc2N2CCCC2)cc1`, the survival is 128%. With `CCOC(=O)c1c(NC(=O)/C=C/c2ccc(OCC)cc2)sc2c1CCCC2` the figure was 78%; with `CN(C)CCCN(C(=O)c1cccs1)c1nc2ccc(F)cc2s1`, 76%; with `O=c1c(NCc2ccccc2Cl)nccn1-c1ccccc1`, -1% (active). The value for `CCc1ccc(CNCc2c(C(=O)O)n(Cc3cccc(F)c3)c3cc(OC)ccc23)cc1` was 63%; that for `CCC(=O)Nc1ccc2c(c1)C(=O)OC2` was 110%; that for `Cc1ccc(C(=O)c2c(N)c(C(=O)Nc3ccccc3Cl)c3ccccn23)cc1` was 96%. With `Cc1cc(Cl)ccc1NC(=O)Cn1nc(C)c2c(C)n(-c3ccccc3)nc2c1=O`, the survival was 45%. The value for `CCc1ccc(CNC(=O)C2COc3ccc(OC)cc3C2)cc1` (stereo not drawn) was 93%; that for `Cc1ccc(Cc2c(C)nc3nc(SCC(=O)NCCC(C)C)nn3c2C)cc1` was 64%. The value for `O=C(Cn1c(-c2cccs2)cc2ccccc21)NCCCN1CCN(c2ccc(F)cc2)CC1` was 136%; that for `CC(=O)N1CCC2(CC1)OC(=O)C(C)=C2C(=O)Nc1cccc(Cl)c1C` was 82%.

With `COc1ccc(C2=C(C)C(=O)N(Cc3ccc(C(=O)NCc4ccccc4C)cc3)S2(=O)=O)cc1`, the survival was 66%.

On to `Cc1ccc(C)c(N2CCN(S(=O)(=O)c3cc(C(=O)Nc4cc(Cl)cc(Cl)c4)ccc3F)CC2)c1`, for which the survival was 85%. The value for `COc1ccc2c(c1)c1c(c(=O)n(-c3ccccc3C)c(=O)n1CC(N)=O)n2C` was 82%. With `Cc1ccc2nc(/C(C#N)=C/c3ccc(-c4ccc(F)cc4F)o3)[nH]c2c1`, the survival was 26%.

In the case of `Cc1ccc(-n2ncc(C(=O)N3CCN(Cc4ccccc4)CC3)c2C2CCN(C(=O)OC(C)(C)C)CC2)cc1`, the survival was 124%. With `CSc1ncc(C(=O)N2CCN(c3ccc(Cl)cc3)CC2)c(C)n1` the figure was 124%; with `COc1ccc(CNC(=O)C(C(C)C)N2Cc3ccccc3C2=O)cc1` (stereo not drawn), -6% (active). In the case of `CCc1nn2c(=O)c(S(=O)(=O)Nc3ccc(C)cc3C)c(C)nc2s1`, the survival is 75%.
